Gal4-VP16 FLuc: Gal4-VP16 reporter inhibition counter-screen; Drosophila S2 Gal4-VP16 UAS-luciferase, luminescence, 20 h; 3.5% of 310,000 active; Potency, µM (doses to about 53.6 µM), hits mostly inhibitors;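 note: Gal4-VP16 expression switched on by copper sulfate through the metallothionein promoter; nearly all actives have a fitted effect of over 50% in size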
Sfp inh: blocks B. subtilis Sfp PPTase activity; Q9F4F7; Biochemical Sfp PPTase activity, qHTS; Potency, µM, actives largely listed as inhibitors; 3.5% of 310,000 active; AID 1490;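 note: the enzyme is Sfp with the accession as filed and its product quenches rhodamine fluorescence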
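Step 1, compound plus 15 nM Sfp-PPTase, 15 min, room temperature. Step 2, add rhodamine-CoA (5 uM) and BHQ-2-YbbR (12.5 uM). Step 3, read 525/598 nm fluorescence at 0 and 30 min.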
ALDH1A1 inh: blocks purified human ALDH1A1 activity | P00352 | Purified ALDH1A1, NADH fluorescence, propionaldehyde substrate | Potency, µM (titrated, usually from 75.3 µM), hits mostly inhibitors | 7.3% of 220,000 active | AID 1030; active = well fitted inhibition curve with a large enough effect, not every such curve was filed as active; inconclusive = small, poorly fitted or top-dose-only effect, or another doubt; inactive = no such curve, though single readings can be large or run the other way
Target sequence (P00352 whole entry, looked up): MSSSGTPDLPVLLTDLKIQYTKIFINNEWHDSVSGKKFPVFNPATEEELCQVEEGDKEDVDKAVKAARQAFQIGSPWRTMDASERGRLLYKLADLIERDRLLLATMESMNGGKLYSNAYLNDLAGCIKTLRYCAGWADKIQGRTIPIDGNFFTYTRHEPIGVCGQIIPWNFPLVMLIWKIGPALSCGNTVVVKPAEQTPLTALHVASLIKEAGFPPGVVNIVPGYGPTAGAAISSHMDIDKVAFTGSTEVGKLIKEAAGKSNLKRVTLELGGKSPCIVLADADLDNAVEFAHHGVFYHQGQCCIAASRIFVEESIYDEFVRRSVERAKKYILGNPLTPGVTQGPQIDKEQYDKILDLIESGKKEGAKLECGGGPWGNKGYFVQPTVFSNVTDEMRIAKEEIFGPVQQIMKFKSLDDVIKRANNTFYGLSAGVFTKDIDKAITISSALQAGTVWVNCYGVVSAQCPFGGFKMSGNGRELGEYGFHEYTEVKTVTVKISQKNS
PLK1 PBD inh: PLK1 (human) polo-box domain binding inhibition | Plk1 PBD binding of FITC phosphopeptide, fluorescence polarization | Potency, µM, most hits filed as inhibitors | AID 720504 | P53350 | 2.8% of 360,000 active; note: series mostly up to about 57 µM; nearly all actives have a fitted effect of over 65% in size
RORg inh: blocks mouse ROR gamma transcriptional activity | P51450 | Drosophila S2 Gal4-RORgamma UAS-luciferase reporter, 20 h | Potency, µM (highest dose often 53.6 µM), actives largely listed as inhibitors | 5.4% of 310,000 active; note: nearly all actives have a fitted effect of over 60% in size
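ROR gamma transcriptional activity was tracked as Gal4-UAS luciferase output in stably transfected Drosophila Schneider cells, with compound added 1 hr before 700 uM copper sulfate induction and a 20 hr ambient-temperature incubation.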
A number is an active result; - = inactive; ? = inconclusive; . = no result given; [ ] = remark or other dose. Compounds with a hit are over-represented: about 12% of the library has one in this group of screens. Unless noted, calls come from the whole dose curve; as a rule, active = well fitted curve in the direction sought with a large enough effect; inconclusive = small, poorly fitted or top-dose-only effect, or another doubt; inactive = no such curve, though single readings can be large; an effect the other way counts as inactive or inconclusive.

SMILES	Gal4-VP16 FLuc	Sfp inh	ALDH1A1 inh	PLK1 PBD inh	RORg inh
CCOC(=O)c1ccc(-n2c(=S)sc3c(=O)[nH]c(C)nc32)cc1	.	13µM	7.1µM	5.3µM	-[0.365 µM]
C=C1CC[C@H](O)C/C1=C/C=C1\CCC[C@]2(C)C([C@H](C)CCCC(C)(C)O)CC[C@@H]12 (stereo not given in full)	.	-	-	.	.
Cc1ccc2nc(-c3cccc(Br)c3)c(Cc3ccccn3)n2c1	.	.	.	-	.
Cc1ccc(C(=O)c2coc3c2C(=O)C(=O)c2ccccc2-3)cc1	?	44.7µM	20µM	?	?
O=C1c2oc3ccccc3c(=O)c2C(c2cccnc2)N1CCCN1CCOCC1 (stereo not given)	-	-	-	-	-
OC1CCN(c2c3c(nc4cc(-c5ccc(F)cc5)nn24)CCC3)CC1	-	-	-	-	-
COc1cccc(C=C2Cc3ccccc3C2=O)c1	.	.	.	-	.
Nc1ccc(S(=O)(=O)Nc2cnc3ccccc3n2)cc1	-	-	-[13.5 µM]	-	-[10 µM]
O=C(O)CCc1ccc(-c2cccs2)n1CCC(=O)O	-	7.9µM	?	-	-
N#Cc1cnc2c(-c3ccccc3)c(-c3ccccc3)nn2c1N	-	-	?	18.9µM	-
COc1ccc(NS(=O)(=O)c2cc(NC(=O)c3ccc(C)o3)ccc2N2CCCCC2)cc1	4.5µM	-	?	-	6.3µM
CCCOc1cccc(C2/C(=C(/O)c3ccc(OC)cc3)C(=O)C(=O)N2CCN(C)C)c1 (stereo not given)	-	-	15.8µM	-	-
COc1cc2c(cc1NC(=S)NC(=O)/C=C/c1ccco1)oc1ccccc12	5µM	-	-	-	3.2µM
CCOC(=O)N1CCN(C(=O)c2ccc(CSc3ccc(Cl)cc3)cc2)CC1	?	?	-	27µM	?
O=C(O)CC(NC(=O)C(c1ccccc1)c1ccccc1)c1ccc(F)cc1 (stereo not given)	-	-	-	-	-
CCc1c(C)sc(NC(=O)Cn2nc(C(F)(F)F)c3c2CCCC3)c1C#N	-	40µM	?	21µM	-
CC1(C)Cc2nc(NC3CCCCC3)c(C#N)cc2CO1	-	-	?	-	-
Cc1ccccc1NC(=O)/C(C#N)=C/c1ccc(-c2ccc(Cl)c(C(=O)O)c2)o1	17.8µM	-	.	-	-
CCOc1ccc(N2C(=O)CC(N3CCN(C(=O)CN4CCCC4)CC3)C2=O)cc1 (stereo not given)	-	-	15.8µM	-	-
Cc1ccc(C(NC(=O)C(C)C)c2cc([N+](=O)[O-])c3cccnc3c2O)cc1 (stereo not given)	?	-	-	-	2.2µM
N#Cc1cccc(NC(=O)Nc2cccs2)c1	-	?	-	-	-
O=C(c1ccccc1)c1ccc(N2CCOCC2)c(NC(=O)c2ccco2)c1	-	-	31.6µM	-	?
COc1ccccc1NC(=O)C1=C(C)Nc2nnnn2C1c1ccccn1 (stereo not given)	-	-	13µM	-	-
O=S(=O)(c1ccc(NC(=S)Nc2ccccc2)cc1)N1CCOCC1	-	-	20µM	-	?
CCN(CC)C(=O)C1=C(C)N(CCCN2CCCC2=O)C(=O)C(CC(=O)NCCCCc2ccccc2)C1 (stereo not given)	.	.	.	-	.
SMILES	Gal4-VP16 FLuc	Sfp inh	ALDH1A1 inh	PLK1 PBD inh	RORg inh
CCCNC(=S)NCc1ccc(Cl)cc1	-	-	-	-	10µM
CCCCc1nc2c(c3c1C[C@H](C)OC3)CN(C(=O)C1CCCCC1)CC2	.	-	-[13.5 µM]	.	.
CCn1c(=S)[nH]c2cc(C(=O)OC)ccc2c1=O	11.2µM	-	-	-	12.6µM
Cc1ccc(NC(=O)c2nc(S(=O)(=O)Cc3ccccc3)ncc2Cl)cc1	2.2µM	?	.	?	?
O=C(CSc1nc2ccccc2s1)Nc1cc(S(=O)(=O)N2CCOCC2)ccc1O	-	-	-	11µM	-
O=C(CN(Cc1ccccc1)C(=O)c1csnn1)NCc1ccccc1	-	-	-	-	-
Cc1cc[n+](CCC(=O)O)c2ccccc12	-	-	-	-	-
Cc1ccc(SCc2ccc(C(=O)N3CCCCC3)cc2)cc1	-	-	4µM	-	?
CCN1C(=O)[C@H]2[C@@H](c3ccc(Cl)cc3)N3C(=O)CN(CC4CC4)C(=O)[C@@]3(Cc3ccccc3)[C@H]2C1=O	-	-	.	-	-
COCCNC(=O)C1(C)CCCN(C(=O)c2cccnc2SC)C1 (stereo not given)	.	.	.	-	.
CCN(c1ccccc1)S(=O)(=O)c1ccc(C(=O)Nc2ncccc2O)cc1	?	-	.	-	20µM
O=C(c1cc2sccc2n1Cc1ccccc1)N1CCN(c2nc3ccccc3s2)CC1	10µM	-	?	-	-
O=C(CC1CCCC1)Nc1cc(S(=O)(=O)N2CCOCC2)ccc1O	.	.	.	6µM	.
CCCCOc1ccc(-c2n[nH]c(=S)n2Cc2ccccc2)cc1	?	-	.	-	1.6µM
O=C(Nc1ccccc1C(=O)Nc1ccccn1)c1ccc([N+](=O)[O-])cc1	-[10 µM]	-	-	-	-
Cc1cc(/C=C2/NC(=O)N(c3ccccc3)C2=O)c(C)n1-c1cccnc1	-	-	4.5µM	-	-
Cc1nnc2n(Cc3ccccc3)c(=O)c3c4c(sc3n12)CCCC4	?	-	-	.	11.2µM
C[C@@H]1/C(=N/O)CC2C[C@@H]1C2(C)C	-	-	11µM	.	-
Cc1ccccc1NC(=S)N/N=C/c1ccc(O)cc1O	?	-	.	-	?
CC1OCC23CC[C@@]4(C)CCC(C)(C)C[C@H]4[C@]2(C)CCC12C3CC[C@@]1(C)C2C(=O)CC(=O)[C@@H]1C (stereo not given in full)	-	-	-	.	-
Cc1cccc(C)c1-n1cccc1/C=C1/C(=N)N2C(=NC1=O)SN=C2S(C)(=O)=O	-	-	?	21.2µM	-
Cc1ccc(-c2csc(N3N=C(c4ccccc4)/C(=C\c4ccc(N(C)C)cc4)C3=O)n2)cc1	-	-	3.5µM	.	?
CN1C(=O)CC(N2CCC(c3nc4ccccc4[nH]3)CC2)C1=O (stereo not given)	-	-	-	-	-
Fc1ccc(N/N=C2/CCSc3sccc32)c(F)c1	-	-	19µM	?	-
Cc1ccc(Cl)cc1NC(=S)NCc1cccn1C	7.9µM	-	-	-	7.1µM
SMILES	Gal4-VP16 FLuc	Sfp inh	ALDH1A1 inh	PLK1 PBD inh	RORg inh
O=C1NC(=O)C(Cc2ccc(OCCN3COc4ccccc4C3=O)cc2)S1 (stereo not given)	?	-	.	.	?
O=C(/C=C/c1ccccc1)NC(=S)Nc1cccnc1	-	-	-	-	7.1µM
Cn1c(=O)c(-c2ccc(Cl)cc2)nc2cnc(Nc3ccccc3)nc21	-	-	-	.	-
CCCCOC(=O)CNc1n[nH]c(=S)[nH]c1=O	-	56.2µM	?	-	-
C[C@]12CC[C@H]3c4ccc(OC[C@H]5CO5)cc4CC[C@H]3[C@H]1CC[C@@H]2O	-[10 µM]	-	-[13.5 µM]	.	-[10 µM]
C=CCc1cccc(C2C(C)CCC3C(=O)N4C(Cc5c([nH]c6ccccc56)C4c4cc(OC)c(OC)c(OC)c4)C(=O)N32)c1 (stereo not given)	-[10 µM]	-	-[13.5 µM]	.	-[10 µM]
CCC(c1nnnn1-c1ccc2c(c1)OCCO2)N1CCN(C(C)=O)CC1 (stereo not given)	.	.	.	-	.
O=C(O)CCNc1ncnc2nc[nH]c12	.	.	-[13.5 µM]	.	.

Compound activity deposited in PubChem by National Center for Advancing Translational Sciences (NCATS).
